About 79,000 compounds went through this panel and 15% of them were active in at least one assay; those are over-represented in the sample as a whole. Activity calls are given as the source filed them. No stated cut-off is given here; in the data, active means growth inhibition above about 70%; inactive means the rest. Where a SMILES comes first, the peptide text is derived from it.
Experiments:
[1] = NCI Yeast Anticancer Drug Screen. Data for the rad50 strain (AID 155);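 further: 0% = growth of vehicle-only cultures of the same strain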; settings: S. cerevisiae rad50 strain growth inhibition; at 50.0 µM; stronger effect = higher value
Procedure, shortened: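 Yeast carrying a defined DNA repair defect were exposed to test compounds, and growth was compared with vehicle-treated controls to give percent inhibition.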

[2] = NCI Yeast Anticancer Drug Screen. Data for the mec2-1 strain (AID 157); settings: S. cerevisiae mec2-1 strain, at 50.0 µM, stronger effect = higher value
Procedure, shortened: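 Readout is yeast growth inhibition, normalised to vehicle-treated controls, in the mec2-1 strain exposed to compound.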

[3] = NCI Yeast Anticancer Drug Screen. Data for the sgs1 mgt1 strain (AID 161);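 further: 0% = growth of cultures given vehicle only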; settings: S. cerevisiae sgs1 mgt1 strain, at 50.0 µM, stronger effect = higher value
Procedure, shortened: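 This yeast growth screen uses a strain with defined DNA-repair lesions; compound-treated growth is compared with vehicle-treated growth.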

[4] = NCI Yeast Anticancer Drug Screen. Data for the cln2 rad14 strain (AID 165);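 further: 0% = growth equal to vehicle treated cultures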; settings: S. cerevisiae cln2 rad14 strain, at 50.0 µM, stronger effect = higher value
Procedure, shortened: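 Relative to vehicle controls, growth inhibition of compound-treated cln2 rad14 yeast was recorded.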

[5] = NCI Yeast Anticancer Drug Screen. Data for the bub3 strain (AID 167); settings: S. cerevisiae bub3 mutant strain, at 50.0 µM, stronger effect = higher value
Procedure, shortened: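 Compounds were applied to a genetically altered yeast strain carrying a cell-cycle control defect. Growth inhibition was scored against vehicle-treated controls.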

[6] = NCI Yeast Anticancer Drug Screen. Data for the mlh1 rad18 strain (AID 175); settings: S. cerevisiae mlh1 rad18 strain growth inhibition; at 50.0 µM; stronger effect = higher value
Procedure, shortened: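 Test agents were incubated with a yeast strain of defined genotype (DNA damage repair defect). Inhibition of growth was derived by comparison with vehicle-exposed cultures.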

Measured: growth inhibition

NC(=O)CCCc1ccc2oc3ccccc3c2c1
inactive: [1] 13.4% | [2] -4.05% | [3] 9.05% | [4] 6.55% | [5] 22.8% | [6] 35.4%

O=c1[nH]c(=S)[nH]c2[nH]ccc12
inactive: [1] 6.75% | [2] -13.9% | [3] -19.6% | [4] -1.1% | [5] -0.6% | [6] -4.4%

COC(=O)C1Cc2ccc(C)cc2C1=O (configuration not stated)
inactive: [1] -37.7% | [2] -4.6% | [3] -1.95% | [4] 26.1% | [5] 15.4% | [6] -4.3%

CCCCCCCCCCC(CO)CCCCCCCC (configuration not stated)
inactive: [1] -14.8% | [2] 8.85% | [3] 5.85% | [4] -1.55% | [5] -9.45% | [6] 4%

CCCCOC(=O)c1ccc(NC(=O)Nc2ccc([N+](=O)[O-])cc2OC)cc1
inactive: [1] -24.2% | [2] -11.1% | [3] -17.6% | [4] 50.7% | [5] -0.8% | [6] 6.05%

N#Cc1ccc(Nc2cnc3ccc(N)cc3n2)cc1
inactive: [1] -41.2% | [2] -37.6% | [3] -43.8% | [4] -25.4% | [5] -25.4% | [6] -54.1%

CCO/C(C)=C(/C(C)=O)C(=O)NC1CCCCC1
inactive: [1] -1.65% | [2] 15.5% | [3] -0.1% | [4] 9.75% | [5] -3.25% | [6] -11.2%

CCC(=C(c1ccc(OCc2ccccc2)cc1)c1ccc(OCc2ccccc2)cc1)c1ccc(OC)cc1
inactive: [1] 14.7% | [2] -24.2% | [3] 9.45% | [4] -0.3% | [5] -20.8% | [6] -14.3%

CC12CC(=O)NN=C1c1ccccc1C2 (configuration not stated)
inactive: [1] 4.35% | [2] -10.8% | [3] 18.1% | [4] 29.6% | [5] -6.8% | [6] -2.8%

CCOC(=O)N1N=C(c2ccccc2)OC2(N3CCOCC3)CCC(C(C)(C)C)CC12 (configuration not stated)
inactive: [1] 12.8% | [2] 5.1% | [3] 4.6% | [4] 5% | [5] -3% | [6] -2.4%

CCOC(=O)CNC(=O)C(Cc1ccccc1)NC(=O)C(N)CC(=O)O (stereo not drawn) (H-Asp-Phe-Gly-OEt; configuration not given here)
inactive: [1] -18.6% | [2] -42.4% | [3] -12.1% | [4] -19.9% | [5] -13.4% | [6] -25%

COC1OC(COC(=O)c2ccc([N+](=O)[O-])cc2)C(SC#N)C1O (configuration not stated)
inactive: [1] 27.4% | [2] 2.05% | [3] 26.2% | [4] -18.3% | [5] -10.6% | [6] 33.2%

Nc1nc(-c2ccccc2)c(N=Nc2cccc(Cl)c2)s1
inactive: [1] -10.7% | [2] -4% | [3] -11.4% | [4] -48% | [5] -2% | [6] -10.8%

CC(Br)C(=O)c1ccc2ncccc2c1 (configuration not stated)
inactive: [1] 5.15% | [2] -24.8% | [3] -7.6% | [4] -1.45% | [5] 12.8% | [6] 12.8%

Cc1[nH]c(=O)c2ccccc2c1O
inactive: [1] 10.6% | [2] -8.15% | [3] -3.7% | [4] 6.35% | [5] -17.2% | [6] -1.35%

COc1cc2c(cc1O)CCN[C@@]21CS[C@H]2c3c(OC(C)=O)c(C)c4c(c3C(COC1=O)N1C2C2NC(Cc3cc(C)c(OC)c(O)c32)[C@@H]1O)OCO4 (some centres not stated)
active: [1] 91.5% | [2] 94% | [3] 93.7% | [4] 91.5% | [5] 92.2% | [6] 91.2%

O=C1OI(=O)(O)c2ccccc21 (configuration not stated)
inactive: [1] -4.35% | [2] -5.95% | [3] -7.5% | [4] -36.6% | [5] 5.2% | [6] 2.5%

COc1cc2c3c(c1)[nH]c(=S)n3C(=O)C(c1ccccc1)S2 (configuration not stated)
inactive: [1] -32.5% | [2] 5.8% | [3] -3.5% | [4] 40.6% | [5] 10.1% | [6] -27.8%

CCCCN(CCO)CC(O)Cn1cnc2c(N)ncnc21 (configuration not stated)
inactive: [1] 17.4% | [2] 13.9% | [3] 8.85% | [4] 0.7% | [5] -5.65% | [6] 21.3%

COc1cccc(/C=C/C(=O)c2sc(C(N)=S)nc2C)c1O
inactive: [1] 14.2% | [2] 1.7% | [3] 5.2% | [4] 25.9% | [5] -3.75% | [6] 7.6%

CCOC(=O)Nc1ccc(C2SCCN2C(=O)Nc2ccc(Cl)cc2)cc1 (configuration not stated)
inactive: [1] -9.5% | [2] -14.3% | [3] -9.45% | [4] -5.65% | [5] -7.7% | [6] -11.3%

c1ccc(CC/C(=N/N=C(\CCc2ccccc2)c2ccccc2)c2ccccc2)cc1
inactive: [1] 10.7% | [2] 8.05% | [3] -13.3% | [4] -8.75% | [5] -3% | [6] 7.6%

COc1cc([C@@H]2c3cc4c(cc3[C@](C)(O)[C@H]3COC(=O)[C@H]23)OCO4)cc(OC)c1OC
inactive: [1] 19.7% | [2] 10.4% | [3] 14.1% | [4] 22.8% | [5] 19.1% | [6] 11%

CCCC(NC(C)=O)C(=O)O (configuration not stated)
inactive: [1] 8.6% | [2] 2.75% | [3] 2.8% | [4] -21.1% | [5] 1.15% | [6] 8%

O=C(NCCCN1CCCCCC1)C(c1ccccc1)C1CCCCC1 (configuration not stated)
inactive: [1] 25.3% | [2] -16.4% | [3] 49.4% | [4] 13.9% | [5] 14.6% | [6] 36.1%

OC1CC2C=CC1CC2 (configuration not stated)
inactive: [1] 14.9% | [2] 10.3% | [3] 2.4% | [4] 13.2% | [5] 25.1% | [6] 14.4%

N#CCCN(N)S(=O)(=O)c1ccccc1
inactive: [1] 3.7% | [2] 7.65% | [3] 0% | [4] -34.7% | [5] 2.85% | [6] -0.2%

CCN(CC)CCOc1cccc(Oc2ccccc2)c1
inactive: [2] 62.7% | [4] 68.2% | [5] 53%
active: [1] 74% | [3] 72.8% | [6] 84%

O=C(CO)CC(=O)C(=O)Nc1nc([N+](=O)[O-])cs1
inactive: [1] -18.1% | [2] -31.8% | [3] 21% | [4] 7.9% | [5] -16.1% | [6] -21.5%

COC(=O)CC(C(C(=O)OC)C(=O)OC)N1C(=O)OCC1c1ccccc1 (configuration not stated)
inactive: [1] -16.6% | [2] -0.45% | [3] -29.1% | [4] -12.3% | [5] -17.9% | [6] -15.9%

Cc1nc([N+](=O)[O-])cn1CC(Cl)Cn1cc([N+](=O)[O-])nc1C
inactive: [1] -4.65% | [2] -12.4% | [3] -18.7% | [4] 9.7% | [5] -25.1% | [6] 14.2%

CCOC(=O)C(=CNc1ccc(NC2=NCC(C)S2)cc1)C(=O)OCC (configuration not stated)
inactive: [1] -0.05% | [2] 0.35% | [3] -20.4% | [4] -7.9% | [5] -35.8% | [6] -47%

CCCc1nc2ccccc2c(=O)n1/N=C/c1ccc(Cl)cc1Cl
inactive: [1] -11.7% | [2] 0.4% | [3] 0.05% | [4] 3% | [5] -3.45% | [6] -3.4%

O=C(O)c1c(O)cc(=O)oc1-c1ccccc1Cl
inactive: [1] -17.4% | [2] -23.2% | [3] -17.4% | [4] -13.6% | [5] -18.9% | [6] -16.9%

COC(=O)C1CN(Cc2ccccc2)C(=O)C1=O (configuration not stated)
inactive: [1] -11.3% | [2] -8.75% | [3] 2.65% | [4] -5.1% | [5] 3.95% | [6] 15.2%

O=C1CSc2ccncc2N1
inactive: [1] 13.8% | [2] 2.9% | [3] 13.5% | [4] 11.4% | [5] 15.2% | [6] 24.1%

COc1c2occc2cc2ccc(=S)oc12
inactive: [1] 13.2% | [2] -10.4% | [3] 7.35% | [4] -4.6% | [5] -19.9% | [6] 23.1%
